Data on 9 molecules can be found in the supplement of paper PMC7530171.

± gives the standard deviation.

The experiment concerns THP-1 macrophages infected with Mycobacterium tuberculosis H37Rv. The experiment in a line: intracellular M.tb growth inhibition relative to DMSO (0) and 4 uM bedaquiline (100); higher = stronger inhibition of intracellular bacterial growth. The settings on record: 10 µM; 4 days. As for the experimental part: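 OICR kinase inhibitor library screened in duplicate at 10 uM against THP-1 macrophages (PMA-differentiated) infected with M. tuberculosis H37Rv-pTEC27 (tdTomato RFP), 4 days at 37 C. Rows with complete host cell loss (placeholder inhibition 0, cell loss 100) were removed.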
As to `CC(=O)c1c(O)c(C)c(O)c(Cc2c(O)c3c(c(C(=O)/C=C/c4ccccc4)c2O)OC(C)(C)C=C3)c1O` [Rottlerin], the “intracellular M.tb growth inhibition” value is -0.827 ± 1.2%.
The result for `COc1ccc2c(c1)/C(=C/c1cnc[nH]1)C(=O)N2` reads -99.5 ± 38%.
Turning to `N#C/C(=C\c1ccc(O)c(O)c1)C(N)=S`, the “intracellular M.tb growth inhibition” value was -46 ± 15%.
The result for `COC[C@H]1OC(=O)c2coc3c2[C@@]1(C)C1=C(C3=O)[C@@H]2CCC(=O)[C@@]2(C)C[C@H]1OC(C)=O` [Wortmannin] reads -159 ± 64%; that for `Cn1cc(C2=C(c3cn(C4CCN(Cc5ccccn5)CC4)c4ccccc34)C(=O)NC2=O)c2ccccc21` [Enzastaurin], -5.94 ± 8.4%; that for `O=C1NC(=O)c2c1c1c3ccccc3[nH]c1c1[nH]c3ccccc3c21` [Arcyriaflavin A], -61.8 ± 87%.
For `NC(=S)N/N=C/c1coc2ccccc2c1=O.[Cl][Cu][Cl]`, the “intracellular M.tb growth inhibition” value amounted to 4.45 ± 6.8%.
The result for `Cc1ccccc1-n1c(Cn2cnc3c(N)ncnc32)nc2cccc(C)c2c1=O` reads -13.6 ± 20%; that for `C/C(O)=C(\C#N)C(=O)Nc1cc(Br)ccc1Br`, -33.5 ± 11%.
